Screens (PubChem)
3CLpro inhibitor = SARS-CoV 3CLpro protease inhibition | recombinant SARS-CoV 3CLpro, quenched FRET peptide cleavage | hit rate 0.14% among 290,000 | inhibition, % at 6 µM | P0C6X7; in the data active = inhibition above about 12%
BoNT A protease = inhibitors of Botulinum neurotoxin A light chain protease; multiplex microsphere protease substrate cleavage, flow cytometry; AID 588499; inhibition, % at 10 µM; hit rate 0.17% among 360,000; also: plate controls were buffer without enzyme for full effect and enzyme alone for no effect
Anthrax LF inh2 = blocks Bacillus anthracis lethal factor protease | AID 588501 | hit rate 0.12% among 360,000 | multiplex microsphere protease cleavage assay, LF | inhibition, % at 10 µM; also: plate controls were buffer without enzyme for full effect and enzyme alone for no effect
Target sequence (P15917 whole entry, looked up): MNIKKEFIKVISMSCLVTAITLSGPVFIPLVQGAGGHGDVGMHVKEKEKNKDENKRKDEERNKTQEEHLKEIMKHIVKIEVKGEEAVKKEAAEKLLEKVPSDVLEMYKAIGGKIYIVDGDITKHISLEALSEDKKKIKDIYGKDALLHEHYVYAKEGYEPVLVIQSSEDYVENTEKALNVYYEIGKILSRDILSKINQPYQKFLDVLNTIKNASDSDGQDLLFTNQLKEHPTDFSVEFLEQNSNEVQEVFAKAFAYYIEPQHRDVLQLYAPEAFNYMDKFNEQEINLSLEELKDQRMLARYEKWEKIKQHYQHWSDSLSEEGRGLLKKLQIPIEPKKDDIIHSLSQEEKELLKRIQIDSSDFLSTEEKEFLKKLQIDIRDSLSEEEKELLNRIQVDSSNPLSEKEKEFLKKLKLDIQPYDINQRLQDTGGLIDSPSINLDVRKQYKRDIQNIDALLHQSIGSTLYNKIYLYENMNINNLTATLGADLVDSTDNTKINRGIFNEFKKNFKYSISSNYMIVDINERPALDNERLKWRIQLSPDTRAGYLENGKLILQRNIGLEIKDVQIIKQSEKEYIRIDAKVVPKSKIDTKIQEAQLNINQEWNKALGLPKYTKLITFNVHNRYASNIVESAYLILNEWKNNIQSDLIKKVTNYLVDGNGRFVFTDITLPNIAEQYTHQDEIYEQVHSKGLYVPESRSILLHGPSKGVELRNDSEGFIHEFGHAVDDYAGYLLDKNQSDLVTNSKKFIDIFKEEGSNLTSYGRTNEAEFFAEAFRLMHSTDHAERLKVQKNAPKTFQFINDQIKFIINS
Autofluor counter = counter-screen for toxin protease inhibitors: compound fluorescence; compound autofluorescence counterscreen, microsphere flow cytometry; hits give high values; fluorescence intensity (no concentration beside the values); hit rate 3.1% among 360,000; AID 624483; in the data active = fluorescence intensity above about 16000; inconclusive = no clear call, values can overlap the other calls
CCHF vOTU inh = blocks the CCHF virus ovarian tumor domain protease; inhibition, % at 11.5 µM; hit rate 0.55% among 370,000; AID 651958; CCHFV vOTU protease, Pep-AMC fluorescence; in the data active = inhibition above about 30%; also: 0% = vehicle wells with enzyme and 100% = no enzyme wells
BoNT F protease = BoNT F light chain protease inhibition; Multiplex microsphere protease cleavage assay, flow cytometry; inhibition, % at 10 µM; hit rate 0.22% among 360,000; in the data active = inhibition above about 35%, passing the limit was not always enough; inconclusive = no clear call, values can overlap the other calls; also: plate controls were buffer without enzyme for full effect and enzyme alone for no effect
Active calls of the source: *; ? = inconclusive; / = no result shown. Sampled rows, rich in hits. Any-hit rate of the full collection: about 3.9%. Rule as the data show it, unless noted: active = inhibition above about 30%; inconclusive = no clear call, values can overlap the other calls; inactive = below that.

SMILES	3CLpro inhibitor	BoNT A protease	Anthrax LF inh2	Autofluor counter	CCHF vOTU inh	BoNT F protease
Cc1nn(CCC(=O)NNC(=O)Nc2ccc(Cl)cc2)c(C)c1[N+](=O)[O-]	/	/	/	/	15	/
CC(C)=CCCC(C)CN(C)CCc1ccccn1 (stereo not given)	0	6	1	21319*	-1	10
O=C(Cn1nnc(-c2ccccc2F)n1)NCc1ccco1	0	0	-4	4610	0	-8
CC(C)C(=O)c1cc2c(cc1NC(=O)c1cccs1)OCCO2	3	-2	-4	23207*	-7	-4
CCCN1CCN(C(=O)c2ccc(Sc3ccc(C)cc3)c(NC(C)=O)c2)CC1	-2	-4	0	24723*	-8	-6
COc1ccc(-c2cc(-c3ccccc3)nc(NN)n2)cc1OC	-2	0	-5	3061	0	-16
COc1ccc(/C=C/C(=O)C2CC2)cc1COc1cccc(C)c1C	-1	4	31*	3816	1	4
O=C(CN(Cc1cccs1)C(=O)CN1C(=O)COc2ccccc21)NCc1ccco1	-2	7	-6	19004*	3	7
Cc1ccc(NC(=O)C2C(C(=O)O)C3C=CC2C32CC2)cc1 (stereo not given)	-3	0	-9	19275*	22	1
CC(C)(C)n1nnnc1CN(Cc1ccco1)Cc1cc2cc3c(cc2[nH]c1=O)OCO3	2	0	-1	2202	-26	-10
CCN(CC)S(=O)(=O)c1ccc(C)c(NC(=O)CNCCN(C(C)C)C(C)C)c1	4	-1	-7	4531	-5	6
O=C(c1cccc(S(=O)(=O)N2CCCC2)c1)N1CCN(c2ccccc2)CC1	-5	-2	-1	21121*	-7	-2
CCCCN(C(=O)CC1OC(=O)c2ccccc21)c1c(N)n(CCCC)c(=O)[nH]c1=O (stereo not given)	/	/	/	/	-4	/
Cc1ccccc1-c1nc2sc(-c3ccccc3)cc2c(=O)o1	-3	?	-5	17440*	-6	7
CCCc1[nH]n(-c2nc3ccccc3s2)c(=O)c1C=NCC1CCCO1 (stereo not given)	-3	5	-6	19952*	0	6
COc1cc(CC2C(=O)N(C)C(=O)N(C)C2=O)ccc1OCc1ccccc1	2	2	0	10542	-12	12
COc1cc(C(=O)Nc2cccc(C(C)=O)c2)cc(OC)c1OC	-2	-1	3	4555	1	-3
CCc1cccc(NC(=O)C2CCCN(S(=O)(=O)c3cnc[nH]3)C2)c1 (stereo not given)	-2	-1	-2	5197	1	0
CCOc1ccc(NC(=NCc2ccc3c(c2)OCO3)SC2CC(=O)N(c3ccc(OCC)cc3)C2=O)cc1 (stereo not given)	-1	0	3	3637	-9	-6
c1ccc(-c2nnc3sc(CN4CCC5(CC4)OCCO5)cn23)cc1	0	-1	0	20544*	-5	-1
O=C(c1ccco1)N(CC1CCCO1)c1nc(-c2ccccc2)cs1 (stereo not given)	4	0	3	5658	4	-8
COc1ccc(NC(=O)C2CCN(S(C)(=O)=O)CC2)cc1OC	3	-3	-12	3999	-10	3
O=C1c2ccccc2C(=O)N1CCc1nc(-c2ccc(Cl)cc2)no1	5	2	-35	21023*	3	2
CCC(NS(=O)(=O)c1ccc(C)cc1)C(=O)O (stereo not given)	-2	1	-1	21879*	-12	1
O=C(NCc1nnnn1-c1ccc(Cl)cc1)c1ccc(Br)o1	/	/	/	/	-5	/
Cc1ccc(S(=O)(=O)NCCC(=O)N2CCC(C)CC2)cc1	/	0	-4	4395	14	-13
Cn1c(SCc2c(Cl)cccc2Cl)nnc1-c1cccs1	-2	?	-2	18672*	11	5
O=C(CN1CCC(C(=O)c2ccc(F)cc2)CC1)Nc1ccccc1	0	1	0	19525*	3	-1
O=C(NC(Cc1ccccc1)C(=O)NCc1ccccn1)c1ccco1 (stereo not given)	0	-2	-4	17464*	1	-7
COc1ccc(-c2noc(CCC(=O)N3CCN(c4ccccc4C(F)(F)F)CC3)n2)cc1	/	0	5	3703	3	-3
